In the supplement of paper PMC11732987, “Enantioselective OTUD7B fragment discovery through chemoproteomics screening and high-throughput optimisation” (Communications Chemistry, 2025):

Columns and labels:
Assay in all cases: log2 ratio of Biotin-Ahx-Ub-VS probe labelling (fragment/DMSO); higher = less target engagement (more negative = stronger competition), active = hit call of the paper (q ≤ 0.05, log2 ratio ≤ -1)
Settings in all cases: compound concentration: 200 uM; treatment time: 3 h
USP34 = USP34 (UniProt Q70CQ2)
Sequence of USP34 (Q70CQ2 whole entry, the tested form may be a part): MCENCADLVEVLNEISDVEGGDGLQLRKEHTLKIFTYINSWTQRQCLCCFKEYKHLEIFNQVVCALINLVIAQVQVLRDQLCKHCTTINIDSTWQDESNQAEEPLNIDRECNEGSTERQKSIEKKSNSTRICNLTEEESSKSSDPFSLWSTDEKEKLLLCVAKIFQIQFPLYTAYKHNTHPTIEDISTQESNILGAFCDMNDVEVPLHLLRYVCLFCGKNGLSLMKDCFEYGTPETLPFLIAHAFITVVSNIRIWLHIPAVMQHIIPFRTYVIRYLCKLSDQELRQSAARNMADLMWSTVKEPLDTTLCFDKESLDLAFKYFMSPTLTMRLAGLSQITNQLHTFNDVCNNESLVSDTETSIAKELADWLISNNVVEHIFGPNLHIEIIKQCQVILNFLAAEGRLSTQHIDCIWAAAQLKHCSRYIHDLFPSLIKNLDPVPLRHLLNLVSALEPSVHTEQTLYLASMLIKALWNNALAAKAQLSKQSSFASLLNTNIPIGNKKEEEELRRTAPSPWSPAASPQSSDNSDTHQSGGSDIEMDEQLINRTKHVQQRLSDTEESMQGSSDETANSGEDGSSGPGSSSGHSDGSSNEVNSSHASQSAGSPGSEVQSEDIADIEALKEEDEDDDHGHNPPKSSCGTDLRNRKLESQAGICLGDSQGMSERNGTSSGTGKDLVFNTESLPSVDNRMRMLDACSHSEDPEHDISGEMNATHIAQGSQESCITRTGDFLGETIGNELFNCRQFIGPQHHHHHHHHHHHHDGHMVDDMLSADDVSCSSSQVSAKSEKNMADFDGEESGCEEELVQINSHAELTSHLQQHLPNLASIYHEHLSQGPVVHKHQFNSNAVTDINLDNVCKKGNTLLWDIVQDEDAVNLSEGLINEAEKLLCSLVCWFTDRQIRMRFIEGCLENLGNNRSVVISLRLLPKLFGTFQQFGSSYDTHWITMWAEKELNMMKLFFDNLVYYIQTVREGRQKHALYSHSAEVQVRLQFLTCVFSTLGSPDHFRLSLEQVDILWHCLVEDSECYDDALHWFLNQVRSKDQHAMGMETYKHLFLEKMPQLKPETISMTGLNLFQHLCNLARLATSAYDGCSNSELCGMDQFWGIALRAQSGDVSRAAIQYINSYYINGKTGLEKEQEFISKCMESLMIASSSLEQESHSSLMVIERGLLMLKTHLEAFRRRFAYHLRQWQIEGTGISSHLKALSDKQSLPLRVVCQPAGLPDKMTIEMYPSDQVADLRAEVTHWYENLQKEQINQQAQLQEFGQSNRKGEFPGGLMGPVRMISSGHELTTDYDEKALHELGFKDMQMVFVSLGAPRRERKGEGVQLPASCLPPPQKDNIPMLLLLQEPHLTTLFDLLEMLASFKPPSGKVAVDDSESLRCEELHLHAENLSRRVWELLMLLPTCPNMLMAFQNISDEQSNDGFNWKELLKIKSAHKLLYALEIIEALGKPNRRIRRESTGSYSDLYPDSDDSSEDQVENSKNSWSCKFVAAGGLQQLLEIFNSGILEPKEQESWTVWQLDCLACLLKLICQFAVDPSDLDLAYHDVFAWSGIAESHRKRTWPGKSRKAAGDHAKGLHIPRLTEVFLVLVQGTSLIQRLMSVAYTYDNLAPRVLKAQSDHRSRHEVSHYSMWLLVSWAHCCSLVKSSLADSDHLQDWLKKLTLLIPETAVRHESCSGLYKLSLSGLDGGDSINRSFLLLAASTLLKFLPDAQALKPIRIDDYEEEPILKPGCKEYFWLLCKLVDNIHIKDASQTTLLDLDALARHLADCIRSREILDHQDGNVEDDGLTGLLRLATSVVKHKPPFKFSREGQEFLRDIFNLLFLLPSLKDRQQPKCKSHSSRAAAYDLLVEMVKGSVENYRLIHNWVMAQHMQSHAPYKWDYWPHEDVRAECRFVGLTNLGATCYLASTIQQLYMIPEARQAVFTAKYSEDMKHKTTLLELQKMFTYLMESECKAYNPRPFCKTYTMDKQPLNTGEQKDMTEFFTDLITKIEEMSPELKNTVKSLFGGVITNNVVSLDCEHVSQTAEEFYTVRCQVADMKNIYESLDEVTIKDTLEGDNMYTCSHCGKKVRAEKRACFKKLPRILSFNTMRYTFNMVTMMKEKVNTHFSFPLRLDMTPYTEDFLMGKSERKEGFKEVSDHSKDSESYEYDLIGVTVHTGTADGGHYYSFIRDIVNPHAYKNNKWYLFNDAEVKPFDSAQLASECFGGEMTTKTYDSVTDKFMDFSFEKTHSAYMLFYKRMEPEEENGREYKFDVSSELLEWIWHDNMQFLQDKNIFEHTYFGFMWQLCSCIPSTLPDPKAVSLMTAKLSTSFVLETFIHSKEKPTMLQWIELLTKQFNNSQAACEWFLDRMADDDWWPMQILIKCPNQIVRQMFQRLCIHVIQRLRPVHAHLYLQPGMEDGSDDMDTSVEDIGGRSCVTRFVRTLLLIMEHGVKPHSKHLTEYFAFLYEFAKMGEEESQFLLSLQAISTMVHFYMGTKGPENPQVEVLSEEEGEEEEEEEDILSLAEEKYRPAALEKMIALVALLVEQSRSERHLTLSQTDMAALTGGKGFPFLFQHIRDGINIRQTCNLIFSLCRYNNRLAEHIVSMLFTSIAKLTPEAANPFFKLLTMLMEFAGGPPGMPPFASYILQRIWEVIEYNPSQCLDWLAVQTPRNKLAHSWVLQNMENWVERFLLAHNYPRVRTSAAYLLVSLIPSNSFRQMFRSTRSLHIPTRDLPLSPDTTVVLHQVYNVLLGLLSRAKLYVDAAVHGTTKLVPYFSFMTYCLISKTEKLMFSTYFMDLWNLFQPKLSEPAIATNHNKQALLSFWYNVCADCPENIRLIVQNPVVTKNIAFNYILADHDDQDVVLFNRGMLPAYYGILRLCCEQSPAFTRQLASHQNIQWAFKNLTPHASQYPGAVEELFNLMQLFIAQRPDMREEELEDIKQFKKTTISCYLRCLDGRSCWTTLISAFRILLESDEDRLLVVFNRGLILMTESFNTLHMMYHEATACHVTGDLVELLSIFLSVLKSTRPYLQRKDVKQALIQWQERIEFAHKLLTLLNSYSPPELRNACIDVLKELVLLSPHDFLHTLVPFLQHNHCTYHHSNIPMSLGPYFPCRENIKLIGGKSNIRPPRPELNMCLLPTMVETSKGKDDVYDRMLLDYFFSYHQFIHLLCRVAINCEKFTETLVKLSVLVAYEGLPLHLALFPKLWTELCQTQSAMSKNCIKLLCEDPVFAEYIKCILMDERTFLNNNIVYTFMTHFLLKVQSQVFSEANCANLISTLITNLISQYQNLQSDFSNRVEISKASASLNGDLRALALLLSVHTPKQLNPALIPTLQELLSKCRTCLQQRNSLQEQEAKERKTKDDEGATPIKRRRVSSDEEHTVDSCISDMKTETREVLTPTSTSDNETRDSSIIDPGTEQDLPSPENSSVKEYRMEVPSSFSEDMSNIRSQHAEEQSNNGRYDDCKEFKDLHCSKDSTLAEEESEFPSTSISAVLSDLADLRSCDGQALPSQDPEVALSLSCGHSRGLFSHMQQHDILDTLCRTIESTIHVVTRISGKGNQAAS
In short: (§1)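 Average log2 ratios of fragment over vehicle were obtained by unpaired t-test from global-median-normalised Spectronaut label-free quantities. Proteins with ≥2 unique peptides were included. HEK293T lysate (495 µg per sample) was treated in triplicate with fragment at 200 µM or vehicle for 3 h, then with Biotin-Ahx-Ub-VS at 0.5 µM final for 1 h, and labelled DUBs were NeutrAvidin-enriched and run by diaPASEF LC-MS/MS.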

USP36 = biological target: T1, USP36 (UniProt Q9P275)
T1 sequence (whole entry): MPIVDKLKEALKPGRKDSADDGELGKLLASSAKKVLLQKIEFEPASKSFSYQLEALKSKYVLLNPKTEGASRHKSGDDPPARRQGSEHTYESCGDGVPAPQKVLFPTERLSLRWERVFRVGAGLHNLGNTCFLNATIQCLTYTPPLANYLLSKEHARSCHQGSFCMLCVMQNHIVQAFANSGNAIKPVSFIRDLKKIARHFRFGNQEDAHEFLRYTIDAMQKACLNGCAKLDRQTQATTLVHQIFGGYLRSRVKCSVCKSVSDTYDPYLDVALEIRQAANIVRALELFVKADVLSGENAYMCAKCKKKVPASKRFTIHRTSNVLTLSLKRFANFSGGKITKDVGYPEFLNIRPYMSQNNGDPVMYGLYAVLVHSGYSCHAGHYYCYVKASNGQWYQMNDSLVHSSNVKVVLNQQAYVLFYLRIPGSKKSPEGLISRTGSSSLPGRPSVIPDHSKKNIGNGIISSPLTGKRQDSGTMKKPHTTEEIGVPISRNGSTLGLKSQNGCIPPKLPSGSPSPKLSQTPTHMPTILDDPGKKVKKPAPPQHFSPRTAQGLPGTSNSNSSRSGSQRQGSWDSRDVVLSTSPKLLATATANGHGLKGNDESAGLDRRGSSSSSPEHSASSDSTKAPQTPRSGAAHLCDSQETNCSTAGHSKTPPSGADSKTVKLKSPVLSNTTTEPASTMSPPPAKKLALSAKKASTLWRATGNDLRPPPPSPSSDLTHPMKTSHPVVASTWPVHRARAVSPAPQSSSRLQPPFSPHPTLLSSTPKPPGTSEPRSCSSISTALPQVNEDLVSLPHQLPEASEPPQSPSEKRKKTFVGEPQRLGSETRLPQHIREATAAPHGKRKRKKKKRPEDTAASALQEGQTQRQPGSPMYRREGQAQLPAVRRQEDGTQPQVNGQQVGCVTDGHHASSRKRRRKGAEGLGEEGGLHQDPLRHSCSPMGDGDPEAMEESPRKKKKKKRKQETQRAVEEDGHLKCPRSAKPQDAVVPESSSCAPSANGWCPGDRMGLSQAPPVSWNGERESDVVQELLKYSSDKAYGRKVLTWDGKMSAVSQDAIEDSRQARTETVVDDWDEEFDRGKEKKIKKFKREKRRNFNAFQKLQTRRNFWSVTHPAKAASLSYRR
In short: as §1

USP38 = biological target: T2, USP38 (UniProt Q8NB14)
T2 sequence (whole entry): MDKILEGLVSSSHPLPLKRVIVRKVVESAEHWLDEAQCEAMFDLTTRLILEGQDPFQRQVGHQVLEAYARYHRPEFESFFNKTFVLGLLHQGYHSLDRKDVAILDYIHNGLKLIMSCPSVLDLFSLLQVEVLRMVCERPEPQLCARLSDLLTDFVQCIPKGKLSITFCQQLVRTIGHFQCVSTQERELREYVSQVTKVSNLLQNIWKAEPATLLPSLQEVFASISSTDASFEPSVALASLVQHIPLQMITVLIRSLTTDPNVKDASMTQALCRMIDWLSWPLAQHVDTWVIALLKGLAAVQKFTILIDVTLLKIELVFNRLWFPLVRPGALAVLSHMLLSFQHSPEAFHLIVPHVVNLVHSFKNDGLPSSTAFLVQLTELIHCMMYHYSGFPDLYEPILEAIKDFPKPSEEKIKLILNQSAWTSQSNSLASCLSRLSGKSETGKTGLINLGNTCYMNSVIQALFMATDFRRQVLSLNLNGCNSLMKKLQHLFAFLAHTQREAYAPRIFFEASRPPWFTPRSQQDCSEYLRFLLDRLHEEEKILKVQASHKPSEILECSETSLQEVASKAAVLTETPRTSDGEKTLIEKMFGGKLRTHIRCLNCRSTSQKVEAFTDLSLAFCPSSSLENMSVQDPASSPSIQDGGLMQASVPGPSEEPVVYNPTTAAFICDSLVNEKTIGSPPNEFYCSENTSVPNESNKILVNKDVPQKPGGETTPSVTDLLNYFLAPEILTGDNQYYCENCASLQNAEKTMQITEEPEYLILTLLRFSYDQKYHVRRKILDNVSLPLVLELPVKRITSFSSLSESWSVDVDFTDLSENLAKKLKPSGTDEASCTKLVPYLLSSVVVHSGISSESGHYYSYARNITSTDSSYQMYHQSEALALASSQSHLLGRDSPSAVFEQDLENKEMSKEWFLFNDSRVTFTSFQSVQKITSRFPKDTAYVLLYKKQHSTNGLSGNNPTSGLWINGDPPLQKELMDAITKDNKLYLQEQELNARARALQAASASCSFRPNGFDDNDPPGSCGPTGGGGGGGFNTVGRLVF
In short: as §1

USP39 = biological target: T3, USP39 (UniProt Q53GS9)
T3 sequence (whole entry): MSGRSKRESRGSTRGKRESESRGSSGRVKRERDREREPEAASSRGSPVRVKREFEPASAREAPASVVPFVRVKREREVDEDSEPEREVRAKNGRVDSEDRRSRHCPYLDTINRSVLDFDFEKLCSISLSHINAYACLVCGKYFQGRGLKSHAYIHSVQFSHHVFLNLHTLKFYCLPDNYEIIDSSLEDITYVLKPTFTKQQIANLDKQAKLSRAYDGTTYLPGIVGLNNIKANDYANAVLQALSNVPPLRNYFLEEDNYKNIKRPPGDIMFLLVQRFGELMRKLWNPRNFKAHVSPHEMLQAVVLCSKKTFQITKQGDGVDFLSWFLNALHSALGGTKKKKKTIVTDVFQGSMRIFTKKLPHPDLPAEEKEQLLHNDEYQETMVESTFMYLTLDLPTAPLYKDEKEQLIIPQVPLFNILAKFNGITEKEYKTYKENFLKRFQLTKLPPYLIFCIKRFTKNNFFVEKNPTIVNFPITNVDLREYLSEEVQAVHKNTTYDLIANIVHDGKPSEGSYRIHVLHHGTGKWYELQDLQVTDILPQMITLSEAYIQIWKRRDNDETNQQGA
In short: as §1

USP4 = biological target: T4, USP4 (UniProt Q13107)
T4 sequence (whole entry): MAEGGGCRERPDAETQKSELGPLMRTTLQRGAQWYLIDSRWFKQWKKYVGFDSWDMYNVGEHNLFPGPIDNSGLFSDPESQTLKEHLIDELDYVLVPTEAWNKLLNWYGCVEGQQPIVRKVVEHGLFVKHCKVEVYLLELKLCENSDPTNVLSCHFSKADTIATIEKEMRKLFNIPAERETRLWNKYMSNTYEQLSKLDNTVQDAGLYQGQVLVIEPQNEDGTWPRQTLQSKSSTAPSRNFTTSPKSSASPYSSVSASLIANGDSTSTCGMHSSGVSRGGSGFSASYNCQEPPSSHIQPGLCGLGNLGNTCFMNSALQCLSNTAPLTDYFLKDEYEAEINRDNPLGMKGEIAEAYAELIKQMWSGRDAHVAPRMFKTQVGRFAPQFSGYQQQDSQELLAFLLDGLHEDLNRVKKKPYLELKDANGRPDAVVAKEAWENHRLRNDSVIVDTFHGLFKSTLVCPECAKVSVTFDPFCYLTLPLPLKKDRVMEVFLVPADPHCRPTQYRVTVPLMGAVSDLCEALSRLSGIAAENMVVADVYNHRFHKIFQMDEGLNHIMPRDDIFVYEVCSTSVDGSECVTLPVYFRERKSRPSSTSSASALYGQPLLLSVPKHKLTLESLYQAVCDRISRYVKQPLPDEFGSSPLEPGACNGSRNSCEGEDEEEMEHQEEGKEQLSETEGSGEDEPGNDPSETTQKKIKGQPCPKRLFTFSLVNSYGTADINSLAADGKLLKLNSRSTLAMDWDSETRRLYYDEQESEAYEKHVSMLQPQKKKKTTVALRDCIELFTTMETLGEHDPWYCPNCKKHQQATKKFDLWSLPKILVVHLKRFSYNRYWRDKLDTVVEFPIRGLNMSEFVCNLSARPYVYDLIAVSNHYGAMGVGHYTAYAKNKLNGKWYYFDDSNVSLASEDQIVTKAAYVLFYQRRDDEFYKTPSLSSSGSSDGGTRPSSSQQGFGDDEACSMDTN
In short: as §1

Measured: log2 ratio of Biotin-Ahx-Ub-VS probe labelling

Cc1n[nH]c2c1CN(C(=O)CCl)CC2
inactive: USP34 -0.404 | USP36 -0.284 | USP38 -0.715 | USP39 0.183 | USP4 -0.888
